# PubChem BioAssay (NCATS)
# Inconclusive results are not listed. Where a call stands in place of a potency, no number is given. The source made the active and inactive calls. Unless noted, the call rests on the fitted dose curve; in most records, active means well fitted curve in the direction sought with a large enough effect; inconclusive means small, poorly fitted or top-dose-only effect, or another doubt; inactive means no such curve, though single readings can be large; an effect the other way counts as inactive or inconclusive.
# Target: Alpha-galactosidase (Coffea arabica) (UniProt Q42656)
# Sequence (Q42656 whole entry, looked up): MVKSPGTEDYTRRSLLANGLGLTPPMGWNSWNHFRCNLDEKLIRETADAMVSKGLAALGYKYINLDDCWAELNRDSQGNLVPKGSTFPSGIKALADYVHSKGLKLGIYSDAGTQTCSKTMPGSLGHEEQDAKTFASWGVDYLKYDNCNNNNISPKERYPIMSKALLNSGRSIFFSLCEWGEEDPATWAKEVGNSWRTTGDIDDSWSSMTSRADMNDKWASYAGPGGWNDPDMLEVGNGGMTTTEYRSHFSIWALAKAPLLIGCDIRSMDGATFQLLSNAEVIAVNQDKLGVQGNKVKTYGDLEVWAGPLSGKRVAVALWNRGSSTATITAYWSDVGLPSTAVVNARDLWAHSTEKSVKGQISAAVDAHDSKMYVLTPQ
# Assay: Counterscreen for Glucocerebrosidase Inhibitors: qHTS Assay for Coffee Bean alpha-Galactosidase at pH 4.5 (AID 957)
# Settings: purified coffee bean alpha-galactosidase, fluorogenic substrate; series mostly up to 76.9 µM
# In short: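 Coffee bean enzyme (2 nM) with 80 uM 4-methylumbelliferyl alpha-D-galactopyranoside in 50 mM citric acid, 0.005% Tween-20, pH 4.5, 20 min at room temperature; compounds 0.7 nM–77 uM. Stopped at pH 10, fluorescence 365/440 nm; AC50 from Hill fits.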
row,SMILES,outcome
1,COc1cc2ncnc(Nc3cccc(Cl)c3)c2cc1OC,inactive
2,C[C@]12CC[C@@H]3c4ccc(O)cc4CC[C@H]3[C@@H]1CC[C@@H]2O,inactive
3,O=c1c(-c2ccc(O)cc2)coc2cc(O)ccc12,inactive

# Target: Alpha-galactosidase (Coffea arabica) (UniProt Q42656)
# Assay: Counterscreen for Glucocerebrosidase Inhibitors: qHTS Assay for Coffee Bean alpha-Galactosidase at pH 5.9 (AID 998)
# Settings: coffee bean alpha-galactosidase enzyme assay; series mostly up to 76.9 µM
# In short: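 Compounds were titrated from 0.7 nM to 77 uM against green coffee bean alpha-galactosidase (2 nM) using 80 uM fluorogenic 4-methylumbelliferyl substrate. After 20 min at room temperature, reactions were stopped at pH 10 and read by fluorescence.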
row,SMILES,outcome
1,COc1cc2ncnc(Nc3cccc(Cl)c3)c2cc1OC,inactive
2,C[C@]12CC[C@@H]3c4ccc(O)cc4CC[C@H]3[C@@H]1CC[C@@H]2O,inactive
3,O=c1c(-c2ccc(O)cc2)coc2cc(O)ccc12,inactive

# Tested on: not listed separately
# Assay: Validation screen for inhibitors of Lassa infection (AID 463096; calls by dose curve)
# Settings: Lassa virus infection, cell-based; series mostly up to 46.1 µM
row,SMILES,Potency
1,COc1cc2ncnc(Nc3cccc(Cl)c3)c2cc1OC,inactive
2,C[C@]12CC[C@@H]3c4ccc(O)cc4CC[C@H]3[C@@H]1CC[C@@H]2O,inactive
3,O=c1c(-c2ccc(O)cc2)coc2cc(O)ccc12,inactive

# Tested on: not listed separately
# Assay: Inducers of the Endoplasmic Reticulum Stress Response (ERSR) in human glioma: Validation (AID 504836)
# Settings: human glioma cells, ER stress response reporter; series mostly up to 38.3 µM
# In short: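 ERSR induction read as luciferase luminescence (Bright-Glo, 10 min at room temperature) in stably transfected human U87-MG glioma cells exposed to compounds for 16 h, using GRP78 as sensor.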
row,SMILES,outcome
1,COc1cc2ncnc(Nc3cccc(Cl)c3)c2cc1OC,inactive
2,C[C@]12CC[C@@H]3c4ccc(O)cc4CC[C@H]3[C@@H]1CC[C@@H]2O,inactive
3,O=c1c(-c2ccc(O)cc2)coc2cc(O)ccc12,inactive

# Tested on: not listed separately
# Assay: qHTS for Inhibitors of the Functional Ribonucleoprotein Complex (vRNP) of Lassa (LASV) Arenavirus: LASV Primary Screen - GLuc reporter signal (AID 1347082; calls by dose curve; tested in HEK293 reporter line; further: nearly all actives have a fitted effect of over 60% in size; further: potency means the concentration at half of the fitted maximal effect)
# Settings: LASV minigenome vRNP, Gaussia luciferase reporter; series mostly up to 57.5 µM
row,SMILES,Potency
1,CCN(CCO)CCCOc1ccc2c(Nc3cc(CC(=O)Nc4cccc(F)c4)[nH]n3)ncnc2c1,inactive
2,COc1cc2ncnc(Nc3cccc(Cl)c3)c2cc1OC,inactive
3,COC1=C2C[C@@H](C)C[C@H](OC)[C@@H](O)[C@@H](C)C=C(C)[C@H](OC(N)=O)[C@@H](OC)C=CC=C(C)C(=O)NC(=CC1=O)C2=O,9.68 µM (active)
4,O=C(O)C1(Cc2cccc(Nc3nccs3)n2)CCC(Oc2cccc(Cl)c2F)CC1 (configuration not stated),inactive
5,COc1c(O)cc(O)c2c(=O)cc(-c3ccccc3)oc12,inactive
6,CN1CCN(c2cccc(Nc3nc4c(-c5ccc(S(C)(=O)=O)cc5)cccn4n3)c2)CC1,inactive
7,O=c1c(O)c(-c2ccccc2)oc2ccccc12,inactive
8,C[C@@H]1C(=O)O[C@H]2[C@H](O)[C@@]34[C@H]5CC(C(C)(C)C)[C@]36[C@H](OC(=O)[C@H]6O)O[C@]4(C(=O)O5)[C@@]12O (some centres not stated),inactive
9,C=C1CCC2C(C)(C)[C@H](O)CC[C@@]2(C)[C@@H]1COc1cc(=O)oc2ccccc12 (some centres not stated),inactive
10,Cc1cccc(Nc2nc(-c3ccncc3)cs2)c1,inactive
11,O=C(c1ccc(C=Cc2n[nH]c3ccccc23)cc1)N1CCNCC1,inactive
12,COc1cc(OC)c(NC(=O)Nc2cc(C)on2)cc1Cl,inactive
13,C=C1C(=O)O[C@H]2[C@H]1[C@H](OC(=O)/C(C)=C\C)C[C@]1(CO1)[C@@H]1[C@H](OC(C)=O)C=C(C)[C@]21O,inactive
14,CN(Cc1nc2c(N)nc(N)nc2[nH]c1=O)c1ccc(C(=O)NC(CCC(=O)O)C(=O)O)cc1 (configuration not stated),inactive
15,COC1C(O)C(C)OC(OC2CCC3(C=O)C(CCC4C3CCC3(C)C(C5=CC(=O)OC5)CCC43O)C2)C1O (configuration not stated),inactive
16,C[C@]12CC[C@@H]3c4ccc(O)cc4CC[C@H]3[C@@H]1CC[C@@H]2O,inactive
17,Cn1cc(-c2ccncc2)c(-c2ccc(OCc3ccc4ccccc4n3)cc2)n1,21.7 µM (active)
18,O=c1c(-c2ccc(O)cc2)coc2cc(O)ccc12,inactive
19,C[C@]12CC[C@@H]3c4ccc(O)cc4CC[C@H]3[C@H]1[C@@H](O)[C@@H](O)[C@H]2O,inactive
20,COc1ccc(C2CC(c3ccccc3)=NN2c2ccc(S(N)(=O)=O)cc2)cc1 (configuration not stated),inactive

row,SMILES,Potency
1,CCS(=O)(=O)N1CC(CC#N)(n2cc(-c3ncnc4[nH]ccc34)cn2)C1,inactive
2,COc1cc2c(oc(=O)c3cc(C)cc(OC)c32)c2c(C3OC(C)C(O)C(C)(O)C3O)ccc(O)c12 (configuration not stated),inactive
3,COc1cc2c(c(OC)c1OC)-c1ccc(OC)c(=O)cc1[C@@H](NC=O)CC2,35.5 µM (active)
4,NS(=O)(=O)c1ccc(Nc2nc(OCC3CCCCC3)c3[nH]cnc3n2)cc1,inactive
5,Nc1nc(F)nc2c1ncn2[C@@H]1O[C@H](COP(=O)(O)O)[C@@H](O)[C@H]1O,inactive
6,Nc1ncnc2c1nc(Cl)n2[C@@H]1O[C@H](CO)[C@@H](O)[C@@H]1O,inactive
7,COc1ccc(-c2oc3cc(OC)c(O)c(OC)c3c(=O)c2OC)cc1O,inactive
8,C=CCc1ccc(O)c(-c2ccc(O)c(CC=C)c2)c1,inactive
9,O=C1NC(=O)C(=Cc2ccc3nccnc3c2)S1,inactive
10,O=c1[nH]nc(OCCCc2ccc(Cl)cc2)c(NCc2cccnc2)c1Br,inactive
11,NC(=O)c1cccc2[nH]c(-c3ccc([C@H]4CCCN4)cc3F)nc12,inactive
12,CCn1c(C(=O)N(C2CC2)C2CC2)cc2c3c(ncn3C)c(Nc3cc(C)n(C)n3)nc21,inactive
13,COc1cc2c(cc1OC)[C@@H]1Cc3ccc(OC)c(OC)c3CN1CC2,inactive
14,N[C@H](CSC(c1ccccc1)(c1ccccc1)c1ccccc1)C(=O)O,inactive
15,Clc1cc(Cl)cc(CNc2ncncc2-c2ccc3c(c2)OCO3)c1,inactive
16,C=CC(=O)Nc1cccc(Sc2nc(Nc3ccc(N4CCN(C)CC4)cc3)ncc2Cl)c1,inactive
17,CC(C)n1cnc2c(NCCc3ccc(O)cc3)nc(-c3csc4ccccc34)nc21,inactive
18,COc1cc(C(C)C)c2c(c1)S(=O)(=O)N(COc1cc(=O)n3cccc(OCCN4CCCCC4)c3n1)C2=O,inactive
19,CN(C)CC[C@H](CSc1ccccc1)Nc1ccc(S(=O)(=O)NC(=O)c2ccc(N3CCN(Cc4ccccc4-c4ccc(Cl)cc4)CC3)cc2)cc1[N+](=O)[O-],inactive
20,Cn1c(=O)c(Oc2ccc(F)cc2F)cc2cnc(NC3CCOCC3)nc21,inactive
